# PubChem BioAssay
# Calls of active or inactive are those of the source.
# How the values were obtained:
# [1] = test system: Plasmodium falciparum Sir2 (PF13_0152, Sir2A); assay: pfSir2 binders on small-molecule microarrays, primary screen, biochemical, small-molecule microarray, 635 nm fluorescence (AID 1098); conditions: small-molecule microarray binding, fluorescence 635 nm; higher = more signal;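 note: score merges spot fluorescence intensity with its signal-to-noise ratio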
# [2] = small-molecule microarray binders of probe aDKK1, primary screen, biochemical, biotinylated probe, 635/667 nm fluorescence (AID 1099); conditions: higher = more signal;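 note: score merges 667nm spot fluorescence with signal to noise across triplicate slides; reference of the scale not given here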
# [3] = small-molecule microarray binders of probe aCHRDL2, primary screen, biochemical, biotinylated probe, 635/667 nm fluorescence (AID 1100); conditions: higher = more signal
# [4] = splicing luciferase reporter signal modulators, primary screen, spliceosome inhibition project, cell-based, HEK293, splice +/- reporter (AID 1101); conditions: luminescence, 24 h, higher = more signal, called active from +8 up or from −8 down;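 note: HEK293 cells carrying a splicing-competent luciferase reporter gene; test concentration not given here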
# [5] = target: Fibroblast growth factor 10 (Homo sapiens) (UniProt O15520); assay: FGF10 binders on small-molecule microarrays, primary screen, biochemical, small-molecule microarray, 635 nm fluorescence (AID 1102); conditions: FGF10 binding, fluorescence 635 nm, higher = more signal
# Chain of Fibroblast growth factor 10 (Homo sapiens) (O15520 whole entry, looked up): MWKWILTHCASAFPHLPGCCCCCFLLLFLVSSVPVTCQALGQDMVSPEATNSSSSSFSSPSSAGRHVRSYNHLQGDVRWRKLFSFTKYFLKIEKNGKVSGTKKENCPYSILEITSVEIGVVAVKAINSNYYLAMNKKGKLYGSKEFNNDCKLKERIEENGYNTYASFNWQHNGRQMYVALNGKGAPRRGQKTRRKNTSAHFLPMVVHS
# [6] = test system: glycogen synthase kinase-3 (GSK3A per assay name; protocol says GSK3B); assay: GSK3 binders on small-molecule microarrays, primary screen, biochemical, small-molecule microarray, 635 nm fluorescence, GSK3A (AID 1103); conditions: small-molecule microarray binding, fluorescence 635 nm; higher = more signal; note: the record names both GSK3A and GSK3B
# [7] = target: Epidermal growth factor receptor (Homo sapiens) (UniProt P00533); assay: EGFR binders on small-molecule microarrays, primary screen, biochemical, small-molecule microarray, 635 nm fluorescence (AID 1104); conditions: EGFR binding, higher = more signal;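 note: score merges 667 nm emission intensity with spot signal to noise over triplicate slides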
# Chain of Epidermal growth factor receptor (Homo sapiens) (P00533 whole entry, looked up): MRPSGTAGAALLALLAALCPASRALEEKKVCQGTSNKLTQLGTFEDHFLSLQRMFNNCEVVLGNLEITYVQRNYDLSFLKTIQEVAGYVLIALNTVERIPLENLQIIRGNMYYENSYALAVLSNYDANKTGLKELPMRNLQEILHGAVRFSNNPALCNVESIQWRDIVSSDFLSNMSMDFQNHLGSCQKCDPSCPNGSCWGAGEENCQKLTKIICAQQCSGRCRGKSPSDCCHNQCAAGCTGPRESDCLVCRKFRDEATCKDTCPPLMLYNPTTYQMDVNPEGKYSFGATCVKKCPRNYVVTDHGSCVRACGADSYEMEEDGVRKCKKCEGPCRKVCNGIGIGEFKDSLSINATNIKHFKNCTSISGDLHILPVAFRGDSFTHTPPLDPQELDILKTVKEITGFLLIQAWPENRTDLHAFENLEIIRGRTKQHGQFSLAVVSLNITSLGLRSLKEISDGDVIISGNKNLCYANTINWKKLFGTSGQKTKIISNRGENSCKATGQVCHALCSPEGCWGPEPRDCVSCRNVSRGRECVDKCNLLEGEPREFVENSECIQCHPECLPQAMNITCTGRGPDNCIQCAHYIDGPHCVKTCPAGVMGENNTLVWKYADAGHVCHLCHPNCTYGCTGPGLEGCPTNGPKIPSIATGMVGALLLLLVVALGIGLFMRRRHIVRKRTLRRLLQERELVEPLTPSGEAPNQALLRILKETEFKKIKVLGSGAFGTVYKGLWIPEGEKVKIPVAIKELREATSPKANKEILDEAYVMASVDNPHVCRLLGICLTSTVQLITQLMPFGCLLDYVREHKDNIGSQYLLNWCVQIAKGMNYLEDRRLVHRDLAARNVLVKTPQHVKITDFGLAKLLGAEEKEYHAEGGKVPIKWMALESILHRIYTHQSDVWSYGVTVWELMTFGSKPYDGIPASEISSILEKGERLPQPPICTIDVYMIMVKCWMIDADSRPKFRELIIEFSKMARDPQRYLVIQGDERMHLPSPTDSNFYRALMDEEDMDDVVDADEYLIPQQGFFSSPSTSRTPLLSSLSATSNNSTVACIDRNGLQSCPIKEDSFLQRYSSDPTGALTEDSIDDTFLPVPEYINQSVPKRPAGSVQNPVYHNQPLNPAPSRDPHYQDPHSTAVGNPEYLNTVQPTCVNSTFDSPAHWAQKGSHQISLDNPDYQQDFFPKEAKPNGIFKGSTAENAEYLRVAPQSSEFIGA
# [8] = target: Follistatin-related protein 3 (Homo sapiens) (UniProt O95633); assay: FSTL3 binders on small-molecule microarrays, primary screen, biochemical, small-molecule microarray, 635 nm fluorescence (AID 1105); conditions: FSTL3 binding, higher = more signal;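 note: score merges emission near 667 nm and signal to noise per printed spot across three slides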
# Chain of Follistatin-related protein 3 (Homo sapiens) (O95633 whole entry, looked up): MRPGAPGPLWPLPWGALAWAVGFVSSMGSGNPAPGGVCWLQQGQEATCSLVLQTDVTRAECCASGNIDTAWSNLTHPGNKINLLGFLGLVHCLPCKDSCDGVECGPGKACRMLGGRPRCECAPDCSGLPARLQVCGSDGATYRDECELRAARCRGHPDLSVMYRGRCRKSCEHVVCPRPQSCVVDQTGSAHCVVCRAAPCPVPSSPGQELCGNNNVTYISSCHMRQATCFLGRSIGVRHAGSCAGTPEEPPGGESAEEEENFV
# [9] = target: Dickkopf-related protein 1 (Homo sapiens) (UniProt O94907); assay: DKK1 binders on small-molecule microarrays, primary screen, biochemical, small-molecule microarray, 635 nm fluorescence scan (AID 1106); conditions: DKK1 binding, higher = more signal;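 note: score merges emission near 667 nm with signal to noise over three replicate slides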
# Chain of Dickkopf-related protein 1 (Homo sapiens) (O94907 whole entry, looked up): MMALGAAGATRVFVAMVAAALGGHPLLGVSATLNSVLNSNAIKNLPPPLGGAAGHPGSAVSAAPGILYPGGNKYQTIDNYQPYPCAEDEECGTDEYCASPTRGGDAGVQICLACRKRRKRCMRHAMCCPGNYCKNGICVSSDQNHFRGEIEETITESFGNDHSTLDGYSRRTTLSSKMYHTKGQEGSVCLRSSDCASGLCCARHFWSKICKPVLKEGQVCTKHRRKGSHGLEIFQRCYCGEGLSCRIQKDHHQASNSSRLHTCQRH
# [10] = test system: Inhibin beta A chain (activin A); assay: INHBA (activin A) binders on microarrays, primary screen, biochemical, small-molecule microarray, 635 nm fluorescence scan (AID 1107); conditions: small-molecule microarray binding, higher = more signal;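 note: mouse activin A protein probed at 4.33 µg/mL on printed slides; score merges bound-protein fluorescence near 667 nm with spot signal-to-noise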
Structure (SMILES),composite z-score [1],composite z-score [2],composite z-score [3],z-score [4],composite z-score [5],composite z-score [6],composite z-score [7],composite z-score [8],composite z-score [9],composite z-score [10]
CC1(C)[C@@H]2CC(C(O)C3C=CC4C(=O)N(Cc5ccccc5)C(=O)C4N3n3cnnc3)=C[C@H]1C2 (stereo not given in full),0.779,0.454,0.355,-0.0958 (inactive),0.801,1.28,0.0902,0.74,0.0252,1.2
CC[C@@H]1C=C(C(=O)O)[C@H](c2ccc(Br)cc2)N1S(=O)(=O)c1ccc(C)cc1,0.118,0.495,0.882,1.28 (inactive),0.102,0.268,0.444,0.563,-0.235,1.11
C=CCNC(=O)[C@H]1[C@@H]2C(=O)O[C@@H](c3ccccc3)[C@@H](c3ccccc3)N2[C@@H](c2ccccc2OCCO)[C@]12C(=O)Nc1ccc(C#CCC(C(=O)OC)C(=O)OC)cc12,0.797,0.309,0.973,-2.39 (inactive),1.26,1.33,1.15,1.37,1.23,0.568
C=CCN1C(=O)[C@@]2(Cc3ccccc31)N=C(c1ccc(OCCCO)cc1)O[C@H]2c1ccccc1,1.16,1.01,0.935,-1.52 (inactive),0.583,1.32,0.435,0.983,0.776,1.13
[N-]=[N+]=Nc1ccccc1[C@@H]1OC(c2ccc(OCCCO)cc2)=N[C@]1(CCS(=O)(=O)c1ccccc1)C(N)=O,1.37,0.708,1.25,-0.752 (inactive),1.09,1.23,0.0129,1.22,-0.329,0.992
CC(CO)N1C(=O)[C@@H]2C3C(=O)OCCC/C=C\[C@H]3OC23C=CCN(C(C)(C)C)C(=O)[C@@H]13 (stereo not given in full),0.205,-0.349,-0.522,0.742 (inactive),0.259,-0.0474,-0.325,0.0856,0.113,0.0635
COC(=O)[C@@]1(Cc2ccc(OC)cc2)[C@H]2c3cc(C(=O)N(C)C)n(Cc4ccccn4)c3C[C@H]2CN1C(=O)c1ccccc1,1.04,1.2,1.36,-1.71 (inactive),-0.024,-0.305,-0.627,-0.317,-0.659,-1.71
[N-]=[N+]=NCc1ccccc1C[C@]1(C(=O)N2CCCCC2)N=C(c2ccc(OCCCO)cc2)O[C@H]1c1ccccc1N=[N+]=[N-],0.711,1.1,1.19,-1.01 (inactive),0.55,0.998,0.26,0.308,-0.5,1.36
COCCCNC(=O)[C@@]1(C)c2ccccc2C(=O)N(C(C)C)[C@H]1c1ccc(CO)cc1,0.572,0.174,0.343,-0.373 (inactive),0.555,0.497,0.517,0.861,0.888,0.531
C[N+](C)(C)CCCC[C@@H]1NC(=O)[C@H]2C[C@@H](C(=O)NCCCCCCNC(=O)CS)[C@@H](c3cccc(OCCO)c3)N2C1=O,0.726,-0.0575,0.861,-0.213 (inactive),-0.85,-0.805,-1.06,-0.994,-0.602,-0.57
COCCOC(=O)N1C(=O)[C@@]2(c3cc(C#CCC(C(=O)OC)C(=O)OC)ccc31)[C@H](C(=O)N1CCN(c3ncccn3)CC1)[C@H]1C(=O)O[C@H](c3ccccc3)[C@H](c3ccccc3)N1[C@@H]2c1ccccc1OCCO,0.664,-0.0805,-0.408,0.476 (inactive),1.33,1.3,0.926,1.38,0.962,0.286
COc1ccc(-c2cc3c(c(-c4ccc(Oc5ccccc5)cc4)n2)[Si](C(C)C)(C(C)C)OC3)cn1,-0.207,-0.242,-0.262,0.00906 (inactive),-0.0354,-0.175,-0.0425,0.148,0.0989,0.365
COC(=O)[C@@]1(Cc2ccccc2)[C@H]2c3cc(C(=O)N4CCCC4)n(Cc4ccc(S(C)(=O)=O)cc4)c3C[C@H]2CN1C(=O)c1ccccc1,0.525,1.52,1.03,-1.18 (inactive),0.387,1.18,0.679,0.94,0.222,1.3
CC1(C)[C@@H]2CC(C(O)C3C=CC4C(=O)N(c5ccccc5)C(=O)C4N3Nc3ccc([N+](=O)[O-])cc3)=C[C@H]1C2 (stereo not given in full),0.966,0.217,0.648,-0.547 (inactive),1.11,1.34,0.604,1.38,-0.104,0.482
COc1ccc(C#Cc2ccc3c(c2)[C@]2(C(=O)N3)[C@H](C(=O)NC[C@H](O)c3ccccc3)[C@H]3C(=O)O[C@H](c4ccccc4)[C@H](c4ccccc4)N3[C@@H]2c2ccc(O)cc2)cc1,1.16,-0.0262,0.295,-0.993 (inactive),1.02,1.16,0.417,0.768,0.484,0.0998
NC(=O)NCC#Cc1ccc2c(c1)[C@]1(C(=O)N2)[C@H](c2ccccc2OCCO)N2[C@H](c3ccccc3)[C@H](c3ccccc3)OC(=O)[C@H]2[C@@H]1C(=O)Nc1nc2ccccc2s1,0.134,-0.0335,0.483,0.663 (inactive),0.271,-0.175,-0.209,0.429,0.0336,0.52
Cc1ccc(S[C@]2(C(=O)NCCCN(C)C)CC(=O)N(Cc3cc(C(F)(F)F)cc(C(F)(F)F)c3)[C@@H]2c2ccc(CO)cc2I)cc1,-0.0355,0.703,0.879,-0.0675 (inactive),-0.833,-2.21,-1.18,-1.71,-1.53,0.835
CC(C)NC(=O)[C@@]1(C)c2ccccc2C(=O)N(Cc2cc(C(F)(F)F)cc(C(F)(F)F)c2)[C@H]1c1ccc(CO)cc1,1.2,0.0251,1.17,0.207 (inactive),-0.609,-0.589,-0.584,-1.13,-0.788,-0.0259
COC(=O)[C@@]1(Cc2ccc(OC)cc2)[C@H]2c3cc(C(=O)N(C)C)n(C)c3C[C@H]2CN1C(=O)c1ccccc1,0.843,0.928,1.28,-1.96 (inactive),0.924,0.789,0.534,1.33,-0.105,0.511
C[N+](C)(C)CCCCNC(=O)[C@@H]1C[C@@H]2C(=O)N[C@@H](Cc3ccccc3)C(=O)N2[C@@H]1c1cccc(OCCO)c1,1.32,-0.0907,0.361,-0.379 (inactive),0.849,-0.494,-0.35,0.683,1.49,-0.15
COc1ccc(C(=O)Nc2ccc(CN3C(=O)[C@]4(O[C@H](CCO)[C@@H]([Si](C)(C)c5ccc(OC)cc5)[C@@H]4C)c4ccccc43)cc2)cc1,1.21,-0.122,0.326,-3.38 (inactive),0.708,0.762,0.231,1.02,0.241,1.3
O=C(NCCN1CCOCC1)[C@@H]1c2ccccc2C(=O)N(C2CCCCC2)[C@H]1c1ccc(CO)cc1,1.06,0.484,0.92,0.261 (inactive),-0.534,-0.362,-1.03,-0.942,-0.809,0.891
COC(=O)[C@@]1(Cc2ccc(OC)cc2)[C@H]2c3cc(C(=O)N4CCCC4)n(Cc4ccc(O)c(OC)c4)c3C[C@H]2CN1C(=O)c1ccccc1,1.18,1.92,1.39,-1.15 (inactive),0.511,0.164,0.207,0.282,0.0115,-0.0478
CN1C(=O)C2C=CC(C(O)C#Cc3ccccc3)N(N3CCCCC3)C2C1=O (stereo not given),1.68,1.01,1.09,0.762 (inactive),0.945,0.216,0.568,0.731,0.0369,1.18
O=C1c2ccccc2[C@](Cc2ccccc2I)(C(=O)NCC(F)(F)F)[C@H](c2ccc(CO)cc2)N1Cc1ccccc1Cl,1.4,-0.0951,0.502,-0.504 (inactive),0.588,0.539,0.0527,0.923,-0.19,0.41
O=C(c1ccccc1)N1C(=O)[C@@]2(Cc3ccccc31)N=C(c1ccc(OCCCO)cc1)O[C@H]2c1ccccc1,1.64,1,0.965,-0.663 (inactive),1.06,1.33,0.782,1.22,0.973,0.992
